Screening data (PubChem BioAssay)
Sampled rows, rich in hits. Any-hit rate of the full collection: about 21%.
NS1 inh: influenza NS1 inhibition | Potency, µM (top dose mostly 46.1 µM), without a hit: top-dose activity, positive = more growth | 270,000 compounds, 0.4% hits; calls by dose curve; further: potency means the concentration at half of the fitted maximal effect; actives are rising curves; nearly all actives have a fitted effect of over 50% in size
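In this qHTS, NS1 from influenza A is expressed in budding yeast, where it slows growth. Cells are switched from glucose to 2% galactose medium (pH 6.0, -URA), treated with compound, and growth recovery is read at OD600.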
Shiga toxin inh: inhibitors of Shiga toxin in Vero cells; Vero cells, Shiga toxin protein synthesis inhibition reporter; AID 2315; 290,000 compounds, 9.2% hits; inhibition, % at 38.7 µM; in the data active means inhibition mostly above about 28%, no sharp cut-off; inactive means mostly below about 43%; further: 0% is about no effect
Pf growth 48h: inhibits P. falciparum growth in the first generation, 48 h. Potency, µM (doses to about 28.7 µM), for the others: at the top dose activity change, negative = inhibition, hits mostly inhibitors. 310,000 compounds, 5.9% hits. P. falciparum luciferase growth in erythrocytes, 48 h; further: potency means the concentration at half of the fitted maximal effect; on the % scale 0 is the no-effect control and ±100 the full control effect
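Compounds are pin-transferred into medium, infected erythrocytes (2% hematocrit, 0.1% parasitemia final) are added, and plates sit one parasite generation at 37 C in 5% CO2. Detection reagent is then added and luminescence measured.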
Cycloheximide cs: affects cycloheximide protein synthesis inhibition readout, counter-screen. cell reporter, cycloheximide protein synthesis inhibition counterscreen. max response, %. 300,000 compounds, 12% hits. AID 2314; in the data active means max response mostly above about 13%, no sharp cut-off; inactive means mostly below about 14%; further: read at 38.3 µM for the half of the compounds with a filed dose; 0% is about no effect
Pf growth 96h: P. falciparum growth inhibition at 96 hours; AID 504834; P. falciparum luciferase reporter growth, 96 h; 320,000 compounds, 6.9% hits; Potency, µM (series often up to 28.7 µM), for inactives: at the highest dose activity change, negative = inhibition, most hits filed as inhibitors; further: potency means the concentration at half of the fitted maximal effect; on the % scale 0 is the no-effect control and ±100 the full control effect
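Readout is luminescence from an integrated firefly luciferase in P. falciparum. Red cells, 2% hematocrit and 0.05% parasitemia final, were cultured with compound through two parasite generations (96 hours) at 37 C, 5% CO2.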
SARS PLP yeast: inhibitors of SARS-CoV papain-like protease in yeast. 330,000 compounds, 0.19% hits. Potency, µM (top dose mostly 32.9 µM), without a hit: at the top dose activity, positive = growth rescue, hits mostly activators. S. cerevisiae expressing SARS-CoV PLpro, growth rescue; calls by dose curve; further: potency means the concentration at half of the fitted maximal effect; 0% is about no effect; nearly all actives have a fitted effect of over 55% in size
* marks the source's active call; other numbers are inactive results; ? = inconclusive; · = no result given; + = active, no number; [ ] = another dose, or the depositor's remark. Unless noted, the call rests on the fitted dose curve; in most records, active means well fitted inhibition curve with a large enough effect; inconclusive means small, poorly fitted or top-dose-only effect, or another doubt; inactive means no such curve, though single readings can be large or run the other way.

SMILES	NS1 inh	Shiga toxin inh	Pf growth 48h	Cycloheximide cs	Pf growth 96h	SARS PLP yeast
NC(=O)c1ccccc1NC(=O)CCCc1ccccc1	-15%	·	65%	20*	8%	2%
COCCCn1c(-c2ccc(Cl)cc2)n[nH]c1=S	9%	-15	·	-2	?	4%
Cc1cc(C)nc(N/N=C/c2ccccc2OCc2ccc(Br)cc2)n1	0%	79*	?	29*	?	-3%
C(=C\c1ccncc1)/c1ccccc1	-2%	34	?	36*	?	-2%
O=C(Nc1ccc(-c2csc(-c3ccccc3)n2)cc1)c1ccccc1Cl	-12%	24	?	3	?	2%
CCOC(CNC(=O)c1cccn2c(=O)c3cc(Cl)ccc3nc12)OCC	19%	4	·	-4	?	2%
CCC/C=N/NC(=O)c1ccccc1O	0%	47*	-2%	18*	1%	-2%
O=C(CC1S/C(=N/N=C/c2cccs2)NC1=O)Nc1ccc(Cl)cc1 (centres undefined)	15%	-4	-5%	1	1.9µM*	-4%
COc1ccc2nc3c(cc2c1)c(NC(=O)CC(C)C)nn3CC(C)C	0%	-4	5.2µM*	-1	?	-3%
CCS(=O)(=O)c1nc2ccccc2n1Cc1ccccc1Cl	-34%	21	?	1	10µM*	3%
O=C(NCC1CCCO1)c1ccc(CSCc2cccc(F)c2)o1 (centres undefined)	·	18	-8%	25	9%	0%
CCOC(=O)C1(CCCc2ccccc2)CCN(C(=O)C2CCCN(C(N)=O)C2)CC1 (centres undefined)	-6%	-4	?	-1	13µM*	-1%
O=c1c(-c2nn[nH]n2)coc2ccc(Cl)cc12	-2%	-3	15%	-8	44%	-1%
Cc1ccc(S(=O)(=O)Nc2ccc3c(c2)c2c(n3S(=O)(=O)c3ccc(C)cc3)CCCC2=O)cc1	15%	-6	?	-3	13%	6%
O=C(Nc1ccc(N2CCN(C(=O)c3ccco3)CC2)cc1)c1ccc([N+](=O)[O-])cc1Cl	-2%	19	12µM*	0	?	6%
O=C(Nc1ccc(Cl)cc1)Nc1ccc2c(c1)OCO2	-2%	80*	120%	76*	-7%	-2%
Cc1ccc(C(=O)N(CC(=O)NC2CCCC2)Cc2cccs2)s1	-8%	16	-9%	8	1.5µM*	5%
CC1CC(C)CN(C(=O)COC(=O)COc2ccccc2C#N)C1 (centres undefined)	·	·	20%	·	-15%	-3%
O=C(COc1ccccc1Cl)c1ccc2c(c1)CCCC2	-1%	53*	147%	26*	169%	-20%
CCOc1ccc(-c2nc(N)ncc2-c2ccccc2)c(O)c1	-40%	-5	?	-2	?	-7%
CCOc1ccc(NC(=O)N2CCC(C(N)=O)(N3CCCCC3)CC2)cc1	-2%	-2	2%	-2	13µM*	0%
CC1(C)CC(=O)C(C=NCCN2CCN(C3CC(=O)N(c4ccc(Br)cc4)C3=O)CC2)=C(O)C1 (centres undefined)	-3%	-5	31%	-3	13µM*	-4%
COc1ccccc1CNC(=O)/C=C/c1ccc(S(=O)(=O)N2CCOCC2)cc1	·	-10	?	0	4.7µM*	0%
CCN(Cc1ccccc1)S(=O)(=O)c1cc(C(=O)NCC2CCCCC2)ccc1OC	15%	-11	?	-3	12µM*	2%
CC(C)CNC(=S)NNC(=O)c1csc2c1CCC(C)C2 (centres undefined)	-2%	-5	·	3	6.6µM*	0%
SMILES	NS1 inh	Shiga toxin inh	Pf growth 48h	Cycloheximide cs	Pf growth 96h	SARS PLP yeast
O=C1c2ccccc2C(=O)N1CCSC(=S)N1CCOCC1	7%	51	72%	26*	11%	3%
CCOC(=O)C1CCCN(C(=O)c2ccc(S(=O)(=O)Nc3ccccc3OC)cc2)C1 (centres undefined)	·	·	12µM*	·	?	1%
Cc1ccc(C)c(NC(=O)CCN2CCOCC2)c1	-3%	-11	21%	-3	?	2%
O=C(CN1C(=O)S/C(=C\c2ccc(O)cc2)C1=O)c1ccccc1	0%	20*	-35%	36*	?	0%
Cc1sc2ncnc(N3CCC(C(=O)Nc4cc(S(C)(=O)=O)ccc4Cl)CC3)c2c1C	·	·	9.3µM*	·	?	2%
COc1cccc(C(C(=O)NC2CCCCC2)N(C(=O)c2csnn2)C2CC2)c1 (centres undefined)	-1%	7	-3%	-1	-27%	1%
Cc1ccc(S(=O)(=O)N(Cc2cc3cc4c(cc3[nH]c2=O)OCCO4)CC2CCCO2)cc1 (centres undefined)	1%	2	22%	-3	-20%	-9%
COc1ccc(-c2noc(N3CCCC(C(=O)Nc4cc(F)ccc4F)C3)n2)cc1 (centres undefined)	0%	-7	33%	-4	?	4%
COC(=O)c1ccccc1-c1ccc(/C=N/NC(N)=O)o1	4%	9	21%	0	30%	2%
O=C(Nc1cc2c(oc1=O)CCCC2=O)c1ccccc1	-6%	17*	44%	33*	63%	-10%
CCC(CC)c1nnc(NC(=O)C2CSC3(C)CCC(=O)N23)s1 (centres undefined)	·	·	5%	·	12%	4%
CN(Cc1ccc(F)cc1)C(=O)c1cc(COc2ccc(-n3cncn3)cc2)on1	-27%	-7	4%	10	0%	-9%
COc1cccc(OCc2cc(C(=O)N(C)Cc3nc(C)cs3)no2)c1	-2%	108*	9%	56*	6.6µM*	-3%
Cc1cc(O)c2ccccc2c1O	·	·	-29%	·	8.5µM*	·
O=C(CSc1nc(COc2ccccc2)nc2ccccc12)NC1CCCC1	2%	2	30%	-3	?	1%
COc1cc(CNc2ccc3[nH]c(=O)[nH]c3c2)cc(Br)c1OCc1ccc(F)cc1	-1%	-8	-10%	0	6%	2%
Oc1ccc(-c2[nH]ncc2-c2ccc(Cl)cc2)c(O)c1	23%	16	?	2	-3%	2%
CCc1cc2cc(C(=O)Nc3ccc(F)cc3)sc2s1	-1%	76*	-2%	30*	0.41µM*	3%
O=C(CSCc1ccccc1)N/N=C/c1ccccc1OCc1ccccc1	-24%	32	?	10	?	-6%
CCc1noc(C)c1C(=O)N(CC)CC(=O)NCc1ccc(Cl)cc1	·	·	12%	·	-10%	3%
COC(=O)c1ccc(NC(=O)C(=O)N2CCCC2)cc1	-5%	76*	179%	38	·	-2%
